Many of the other results were omitted from the sample, so hits are more common in it than they were.
IDE exosite FP: displaces the probe from the exo-site of human IDE; P14735; purified IDE, FL-6b probe fluorescence polarization; stronger effect = lower value; z-score at 20 µM; 6.3% of 17,000 active; AID 1259349;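 active means z-score of -3 or lower, meaning strong loss of probe binding signal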;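 further: His-tagged human IDE residues 42-1019 made in E. coli with 30 nM FL-6b probe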
Target sequence (P14735 42-1019 limits assumed): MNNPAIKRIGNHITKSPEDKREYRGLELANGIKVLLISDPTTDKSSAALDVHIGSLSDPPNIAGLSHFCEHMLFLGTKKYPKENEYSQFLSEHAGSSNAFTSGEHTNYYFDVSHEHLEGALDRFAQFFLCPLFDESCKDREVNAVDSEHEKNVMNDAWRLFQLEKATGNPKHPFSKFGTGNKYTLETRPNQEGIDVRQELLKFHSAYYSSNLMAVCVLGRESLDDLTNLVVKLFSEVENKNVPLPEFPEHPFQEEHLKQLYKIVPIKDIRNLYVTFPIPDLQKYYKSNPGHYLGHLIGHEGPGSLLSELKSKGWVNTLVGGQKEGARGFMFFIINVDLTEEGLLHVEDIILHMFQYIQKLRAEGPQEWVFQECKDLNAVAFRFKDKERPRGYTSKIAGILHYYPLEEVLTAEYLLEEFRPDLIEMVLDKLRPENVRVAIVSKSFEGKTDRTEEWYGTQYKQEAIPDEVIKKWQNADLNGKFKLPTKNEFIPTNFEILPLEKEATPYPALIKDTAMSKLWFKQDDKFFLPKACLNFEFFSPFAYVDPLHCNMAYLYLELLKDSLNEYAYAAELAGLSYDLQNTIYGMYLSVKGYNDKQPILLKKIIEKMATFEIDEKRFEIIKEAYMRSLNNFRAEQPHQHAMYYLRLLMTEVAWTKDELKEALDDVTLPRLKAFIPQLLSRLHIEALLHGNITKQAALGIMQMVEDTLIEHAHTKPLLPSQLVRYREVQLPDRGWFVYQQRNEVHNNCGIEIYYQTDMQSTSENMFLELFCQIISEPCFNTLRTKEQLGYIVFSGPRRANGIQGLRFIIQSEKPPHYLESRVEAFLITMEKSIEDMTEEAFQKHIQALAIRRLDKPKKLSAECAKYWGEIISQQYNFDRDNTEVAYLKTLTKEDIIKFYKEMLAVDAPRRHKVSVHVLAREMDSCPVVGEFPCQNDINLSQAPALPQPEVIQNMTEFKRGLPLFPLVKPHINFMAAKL
Numbers without * were called inactive; ! = not confirmed by another sample.

SMILES	IDE exosite FP
CN1C(=O)c2cc(NC(=O)Cc3cccs3)ccc2OC[C@@H]2O[C@@H](CC(=O)NCCc3ccncc3)CC[C@@H]21	-0.088
CCC(=O)N1[C@@H]2c3cccc(=O)n3C[C@H]1[C@H](CO)[C@H]2C(=O)NC1Cc2ccccc2C1	-0.28
COc1ccc(-c2ccc([C@H]3[C@H](CO)N4C(=O)CN(C(=O)C5CCOCC5)C[C@@H]34)cc2)cc1	-1.1
CC(C)C#Cc1ccc([C@H]2[C@@H](C#N)N(C(=O)CN(C)C)[C@@H]2CO)cc1	2.4
O=C(C[C@@H]1CC[C@@H]2[C@H](COC[C@@H](O)CN2C(=O)Nc2cccc(F)c2)O1)NCCCN1CCOCC1	-1.1
O=S(=O)(c1ccc(F)cc1)N1C[C@@H]2N[C@H](C1)C2c1ccc(/C=C/c2ccccc2)cc1 (some centres not stated)	0.82
COc1cccc(-c2ccc([C@H]3[C@H]4CN(C(=O)c5cccnc5)CC(=O)N4[C@H]3CO)cc2)c1	-0.65
O=C(c1cnccn1)N1CC(=O)N2[C@H](CO)[C@H](c3ccc(C#CCc4ccccc4)cc3)[C@@H]2C1	-0.92
C/C=C/c1ccc(C2[C@H]3CNC[C@@H]2N3C(=O)Nc2ccccc2Cl)cc1 (some centres not stated)	0.32
O=C(c1cccnc1)N1CC(=O)N2[C@H](C1)[C@H](c1ccc(-c3ccc(F)cc3)cc1)[C@@H]2CO	-1.1
O=C(Nc1ccccc1F)N1[C@@H]2CNC[C@H]1C2c1ccc(-c2cccnc2)cc1 (some centres not stated)	-3.3*!
C[C@H]1CN([C@@H](C)CO)C(=O)CCCn2cc(nn2)CO[C@H]1CN(C)C(=O)Nc1cccc2ccccc12	-0.74
O=C(c1cccc(F)c1)N1CC(=O)N2[C@H](CO)[C@H](c3ccc(-c4ccccc4F)cc3)[C@H]2C1	-4.8*
O=C(c1cccnc1)N1CC(=O)N2[C@H](C1)[C@@H](c1ccc(-c3ccccc3F)cc1)[C@@H]2CO	-2.7
CCC(=O)N1CC(=O)N2[C@@H](CO)[C@@H](c3ccc(-c4ccccc4F)cc3)[C@@H]2C1	-5.6*
O=C(CC1CC1)N1CC(=O)N2[C@H](C1)[C@@H](c1ccc(/C=C/c3ccccc3)cc1)[C@@H]2CO	-2
O=C(C1CCC1)N1CC(=O)N2[C@H](CO)[C@@H](c3ccc(-c4cccnc4)cc3)[C@H]2C1	1.7
COc1ccc(-c2ccc([C@H]3[C@H]4CN(C(=O)Cc5ccccn5)CC(=O)N4[C@H]3CO)cc2)cc1	-0.84
C[C@H](CO)N1C[C@H](C)[C@@H](CN(C)C(=O)Nc2cccc(Cl)c2Cl)OCc2ccccc2-c2ccccc2C1=O	1.2
O=C(NC1CCCC1)N1CCCCN2[C@@H](CO)[C@@H](c3ccc(/C=C/c4ccccc4)cc3)[C@@H]2C1	-8.4*
N#Cc1cccc(-c2ccc(C3[C@@H]4CN(C(=O)c5ccccn5)C[C@H]3N4)cc2)c1 (some centres not stated)	0.89
OC[C@@H]1[C@@H](c2ccc(C#Cc3ccccc3)cc2)[C@H]2CN(CC3CCOCC3)CCCCN12	1.5
COc1ccc2c3c([nH]c2c1)[C@H](CO)N(Cc1ccccn1)CC31CN(Cc2cccc(F)c2)C1	-1.6
COc1ccc(C#Cc2ccc([C@H]3[C@@H](CO)N4C(=O)CN(C(=O)c5ccccc5)C[C@@H]34)cc2)cc1	1.8
CN1CCN(C(=O)c2cc3c(c(-c4cccc(C#CCC5CCCC5)c4)n2)[C@H](CCO)N(S(=O)C(C)(C)C)C3)CC1 (some centres not stated)	-0.25
SMILES	IDE exosite FP
COCC#Cc1ccc([C@H]2[C@H]3CN(C(=O)C4CC4)CC(=O)N3[C@H]2CO)cc1	0.41
COc1ccc(NC(=O)N2CCCCN3[C@H](C2)[C@@H](c2ccc(-c4ccccc4C)cc2)[C@@H]3CO)cc1	-4.1*
CCCC#Cc1ccc([C@H]2[C@H]3CN(S(=O)(=O)CC)CCCCN3[C@H]2CO)cc1	2.3
CC(C)[C@@H]1COCc2cnnn2CCC[C@@H](C)C(=O)N1	-0.25
CCC(=O)N1[C@H](CNC(=O)CN(C)C)[C@@H](c2ccc(C3=CCCC3)cc2)[C@@H]1CO	3.7
O=C(Nc1ccccc1F)N1CCCCN2[C@H](C1)[C@H](c1ccc(/C=C/c3ccccc3)cc1)[C@@H]2CO	-0.83
O=C(N[C@@H]1CC[C@H](CC(=O)N2CCOCC2)O[C@@H]1CO)c1cccc(F)c1	1.1
Cc1ccccc1-c1ccc(C2[C@@H]3CN(Cc4ccc5c(c4)OCO5)C[C@H]2N3)cc1 (some centres not stated)	-4.3*!
COc1ccc(NC(=O)N2[C@@H]3CNC[C@H]2C3c2ccc(-c3ccc(C)cc3)cc2)cc1 (some centres not stated)	5.1
COc1ccccc1-c1ccccc1[C@@H]1[C@@H](C#N)N(C(=O)C2CCC2)[C@@H]1CO	5.1
O=C(Nc1ccccc1)N1CC(=O)N2[C@H](CO)[C@@H](c3ccc(-c4ccc(F)cc4)cc3)[C@H]2C1	1.8
CN(C)CC(=O)N1CCCCN2[C@H](CO)[C@H](c3ccc(-c4ccccc4)cc3)[C@@H]2C1	2.3
O=C(c1cccnc1)N1CC(=O)N2[C@H](CO)[C@H](c3ccc(-c4cccnc4)cc3)[C@H]2C1	-0.66
COc1ccc(-c2ccc([C@@H]3[C@@H](CO)N4C(=O)CN(C(=O)c5cccnc5)C[C@@H]34)cc2)cc1	0.76
CCS(=O)(=O)N1[C@H](CO)[C@@H](c2ccc(C#CCC3CCCC3)cc2)[C@@H]1C#N	-0.39
O=C(c1cccnc1)N1CC(=O)N2[C@H](CO)[C@H](c3ccc(/C=C/c4ccccc4)cc3)[C@@H]2C1	-10*
OC[C@H]1[C@@H](c2ccc(-c3ccccc3)cc2)[C@H]2CN(Cc3cncnc3)CCCCN21	-1.3
COc1ccc2c3c([nH]c2c1)[C@@H](CO)N(S(=O)(=O)c1cn(C)cn1)CC31CCN(CC2CCCCC2)CC1	0.13
CCN(C[C@H]1N[C@@H](CO)[C@H]1c1ccccc1)C(=O)c1ccccc1	1.1
COc1ccccc1-c1ccc(C2[C@@H]3CN(S(=O)(=O)c4ccc(C)cc4)C[C@H]2N3)cc1 (some centres not stated)	-1.2
COCC(=O)N1CC(=O)N2[C@H](CO)[C@@H](c3ccc(C#Cc4cccc(OC)c4)cc3)[C@H]2C1	-1.2
COc1ccc(S(=O)(=O)N2CC[C@H]3[C@H](CO)Nc4ccc(Br)cc4[C@H]32)cc1	-0.3
O=C(CC1CC1)N1CC(=O)N2[C@H](C1)[C@H](c1ccc(C#Cc3ccccc3)cc1)[C@@H]2CO	-16*
COc1ccc(CN2CC3(CCN(C(=O)Cc4ccncc4)CC3)c3c([nH]c4cc(OC)ccc34)[C@@H]2CO)cc1	-3.1*
N#C[C@H]1N[C@H](CO)[C@@H]1c1ccc(-c2cccc(F)c2)cc1	-0.59
Cc1cccc(-c2ccc([C@@H]3[C@@H](CO)N4C(=O)CN(C(=O)c5cnccn5)C[C@@H]34)cc2)c1	-18*
O=C(Nc1ccc2c(c1)[C@H]1C[C@@H](CC(=O)N3CCc4ccccc4C3)O[C@H](CO)[C@H]1O2)c1ccc2c(c1)OCO2	-0.09
COc1ccccc1C#Cc1ccc([C@@H]2[C@H]3CN(C(=O)C4CCC4)CCCCN3[C@H]2CO)cc1	-6.8*
N#C[C@H]1[C@@H](c2ccc(C#Cc3ccccc3F)cc2)[C@@H](CO)N1C(=O)C1CCCCC1	1.7
Cc1noc(C)c1NC(=O)Nc1ccc2c(c1)C(=O)N([C@@H](C)CO)C[C@@H](C)[C@@H](CN(C)Cc1ccc3c(c1)OCO3)OCCCC[C@@H](C)O2	0.85

From PubChem
